Results reported in PubChem BioAssay (NCATS).
Records with an inconclusive call do not appear. Active and inactive are the calls of the source. Unless noted, calls come from the whole dose curve; as a rule, active = well fitted curve in either direction with a large enough effect (not every such curve was filed as active); inconclusive = small, poorly fitted or top-dose-only effect, or another doubt; inactive = flat fitted curve, though single readings scatter.

Experiments:
[1] = system: HIV-1 nucleocapsid protein NCp7 (binding to TG oligonucleotide); assay: HIV Nucleocapsid (AID 346; call rule not given here;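 note: potency is the fitted concentration of half-maximal effect; potency is for inhibitors that block NC binding and lower polarization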); settings: HIV-1 NC / fluorescein-TGTGTGTG probe, fluorescence polarization
Method in brief: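 Fluorescence polarization binding of 100 nM HIV-1 NC to 10 nM fluorescein-labelled TG4xF oligonucleotide. Buffer was Hepes pH 7.5 with 250mM NaCl, 1uM ZnCl2, TCEP and 2-mercaptoethanol. Compounds were incubated 1 hr at room temperature before the read.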

[2] = target: Lysosomal acid glucosylceramidase (Homo sapiens) (UniProt P04062); assay: Glucocerebrosidase-p2 (AID 348; in the data active = potency below about 10 µM; note: potency is the fitted concentration of half-maximal effect); settings: purified GBA, blue fluorogenic substrate, 40 min
Lysosomal acid glucosylceramidase (Homo sapiens), sequence (P04062 whole entry, looked up): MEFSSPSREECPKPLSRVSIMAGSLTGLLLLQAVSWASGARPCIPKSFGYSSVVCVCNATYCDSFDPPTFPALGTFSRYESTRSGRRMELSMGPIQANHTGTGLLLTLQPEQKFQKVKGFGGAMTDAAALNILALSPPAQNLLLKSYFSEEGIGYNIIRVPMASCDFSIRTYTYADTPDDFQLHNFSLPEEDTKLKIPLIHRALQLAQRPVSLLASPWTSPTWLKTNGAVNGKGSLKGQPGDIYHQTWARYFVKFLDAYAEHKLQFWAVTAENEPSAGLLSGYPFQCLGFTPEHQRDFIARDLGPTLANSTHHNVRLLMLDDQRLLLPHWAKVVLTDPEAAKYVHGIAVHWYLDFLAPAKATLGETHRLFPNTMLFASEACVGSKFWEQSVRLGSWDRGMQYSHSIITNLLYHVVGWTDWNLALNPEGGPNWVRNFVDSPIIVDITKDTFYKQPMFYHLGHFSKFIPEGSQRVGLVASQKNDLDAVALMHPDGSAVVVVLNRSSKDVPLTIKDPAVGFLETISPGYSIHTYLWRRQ
Method in brief: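 Normal human glucocerebrosidase (0.2 nM) with blue fluorogenic substrate (80 uM final) in citrate/phosphate pH 5.9 with 10mM sodium taurocholate, 0.01% tween-20; 40 min RT, NaOH/glycine stop; fluorescence Ex 365/Em 440; AC50 from a titration from 0.6 nM upwards.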

[3] = AP1 Signaling Pathway (AID 357); settings: ME-180 AP-1-bla reporter, EGF-induced, beta-lactamase ratio, 5 h; at 7.69 µM (top of the series) unless noted;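 note: ME-180 reporter cells stimulated with EGF at its EC50 level; % is set by controls: 0 for no effect and ±100 for the full control effect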
Method in brief: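 Cells are seeded overnight, exposed to compound titrations and an EC50 level of EGF for 5 hours at 37 °C, then loaded with CCF4 dye for 2.5 hours. Beta-lactamase activity under the AP-1 element is read as a blue/green ratio.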

[4] = target: Cytochrome P450 1A2 (Homo sapiens) (UniProt P05177); assay: p450-cyp1a2 (AID 410; calls by dose curve; note: potency is the fitted concentration of half-maximal effect;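 for activity change, negative = inhibition: -100% = full effect of reference inhibitor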); settings: recombinant CYP1A2, luciferin-ME demethylation, luminescence; series mostly up to 11.4 µM
Cytochrome P450 1A2 (Homo sapiens), sequence (P05177 whole entry, looked up): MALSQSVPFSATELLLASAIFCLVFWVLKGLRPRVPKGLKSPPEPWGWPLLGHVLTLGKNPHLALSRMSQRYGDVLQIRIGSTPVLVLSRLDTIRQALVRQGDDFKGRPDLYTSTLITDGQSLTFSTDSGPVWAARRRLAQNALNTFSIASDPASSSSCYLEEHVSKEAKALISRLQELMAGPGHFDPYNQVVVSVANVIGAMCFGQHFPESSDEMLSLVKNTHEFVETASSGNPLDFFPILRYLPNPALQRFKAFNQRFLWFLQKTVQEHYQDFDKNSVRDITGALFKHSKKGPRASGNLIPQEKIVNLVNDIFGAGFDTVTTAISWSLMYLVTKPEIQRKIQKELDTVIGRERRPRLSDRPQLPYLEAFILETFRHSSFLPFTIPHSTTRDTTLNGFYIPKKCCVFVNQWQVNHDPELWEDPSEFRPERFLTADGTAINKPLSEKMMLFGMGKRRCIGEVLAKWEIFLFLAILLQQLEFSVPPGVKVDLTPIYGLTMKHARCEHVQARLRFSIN
Method in brief: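 Luminescent demethylation readout: Luciferin-ME (100uM, equal to Km) turned over by 20nM CYP1A2 for 60 min at room temperature after NADPH regeneration addition, following 10 min compound preincubation. Normalization used 57 uM furafylline as full inhibition.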

[5] = Stat Signaling Pathway (AID 446); settings: ME-180 (cervical carcinoma) SIE beta-lactamase reporter, IL-6 stimulated, 5 h; at 7.69 µM (top of the series) unless noted;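 note: ME-180 cervical cancer cells given 40 pM IL-6 alongside compound; SIE-controlled beta-lactamase reporter measured as 460/530 nm FRET emission ratio; % is set by controls: 0 for no effect and ±100 for the full control effect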
Method in brief: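 Compound effects on IL-6-induced STAT reporter activity were measured in ME-180 cells. After overnight culture, cells were co-treated with 40 pM IL-6 for 5 hrs before beta-lactamase substrate loading at room temperature.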

[6] = target: Glucocorticoid receptor (Homo sapiens) (UniProt P04150); assay: GR-EFC Redistribution (AID 451; calls by dose curve; note: potency is the fitted concentration of half-maximal effect); settings: CHO-K1 GR-EFC translocation, beta-gal luminescence, 2 h
Glucocorticoid receptor (Homo sapiens), sequence (P04150 whole entry, looked up, the tested form may be a part): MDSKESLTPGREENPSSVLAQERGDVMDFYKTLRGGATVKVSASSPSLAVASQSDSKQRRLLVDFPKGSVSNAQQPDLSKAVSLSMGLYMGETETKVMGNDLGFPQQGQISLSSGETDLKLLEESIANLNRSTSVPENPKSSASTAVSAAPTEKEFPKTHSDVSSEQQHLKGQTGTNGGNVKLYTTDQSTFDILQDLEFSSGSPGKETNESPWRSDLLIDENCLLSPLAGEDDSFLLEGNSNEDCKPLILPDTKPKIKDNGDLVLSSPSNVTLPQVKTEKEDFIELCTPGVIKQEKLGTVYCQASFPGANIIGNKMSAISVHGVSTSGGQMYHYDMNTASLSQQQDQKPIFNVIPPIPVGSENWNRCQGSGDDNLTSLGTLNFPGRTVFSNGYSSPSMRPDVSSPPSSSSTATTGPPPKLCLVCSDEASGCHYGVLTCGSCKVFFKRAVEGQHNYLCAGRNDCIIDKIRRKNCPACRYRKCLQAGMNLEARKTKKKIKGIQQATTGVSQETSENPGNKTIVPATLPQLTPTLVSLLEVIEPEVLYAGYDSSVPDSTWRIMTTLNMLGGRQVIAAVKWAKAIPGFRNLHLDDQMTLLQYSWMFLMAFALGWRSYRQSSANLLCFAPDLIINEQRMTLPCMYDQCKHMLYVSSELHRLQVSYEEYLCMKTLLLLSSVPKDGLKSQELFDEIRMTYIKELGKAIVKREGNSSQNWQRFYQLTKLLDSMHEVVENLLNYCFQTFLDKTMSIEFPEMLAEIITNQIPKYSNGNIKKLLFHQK
Method in brief: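 CHO-K1 cells stably expressing nuclear-localized β-gal enzyme acceptor and GR fused C-terminally to the enzyme donor fragment; ligand-driven nuclear translocation restores β-gal by complementation. Compounds titrated up to 46 uM final, 2 h at 37 °C; luminescence read.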

[7] = target: Mitogen-activated protein kinase 10 (Mus musculus) (UniProt Q61831); assay: JNK3 AlphaScreen Assay (AID 530); settings: JNK3 lysate, c-Jun phosphorylation; series mostly up to 57.1 µM;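 note: kinase came from lysate of stimulated human HepG2 cells; signal reports phosphorylation of biotinylated GST-cJun 1-79 at Ser73 with 10 µM ATP; % is set by controls: 0 for no effect and ±100 for the full control effect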
Method in brief: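 Phosphorylation of biotinylated GST-cJun(1-79) at Ser73 is measured by AlphaScreen proximity luminescence. Enzyme is JNK3 in HepG2 lysates activated with interleukin-1beta and tumor necrosis factor alpha; ATP is 10 uM final.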

[8] = target: 3',5'-cyclic-AMP phosphodiesterase 4B (Homo sapiens) (UniProt Q07343); assay: qHTS Assay for Inhibitors of PDE-IV (AID 607; active = well fitted activation curve with a large enough effect in the main read-out, with a control signal flat, not every such curve was filed as active; note: % of control where 0% means no effect); settings: HEK293 ACTOne CNG channel cells, membrane potential fluorescence; series mostly up to 22.9 µM
3',5'-cyclic-AMP phosphodiesterase 4B (Homo sapiens), sequence (Q07343 whole entry, looked up): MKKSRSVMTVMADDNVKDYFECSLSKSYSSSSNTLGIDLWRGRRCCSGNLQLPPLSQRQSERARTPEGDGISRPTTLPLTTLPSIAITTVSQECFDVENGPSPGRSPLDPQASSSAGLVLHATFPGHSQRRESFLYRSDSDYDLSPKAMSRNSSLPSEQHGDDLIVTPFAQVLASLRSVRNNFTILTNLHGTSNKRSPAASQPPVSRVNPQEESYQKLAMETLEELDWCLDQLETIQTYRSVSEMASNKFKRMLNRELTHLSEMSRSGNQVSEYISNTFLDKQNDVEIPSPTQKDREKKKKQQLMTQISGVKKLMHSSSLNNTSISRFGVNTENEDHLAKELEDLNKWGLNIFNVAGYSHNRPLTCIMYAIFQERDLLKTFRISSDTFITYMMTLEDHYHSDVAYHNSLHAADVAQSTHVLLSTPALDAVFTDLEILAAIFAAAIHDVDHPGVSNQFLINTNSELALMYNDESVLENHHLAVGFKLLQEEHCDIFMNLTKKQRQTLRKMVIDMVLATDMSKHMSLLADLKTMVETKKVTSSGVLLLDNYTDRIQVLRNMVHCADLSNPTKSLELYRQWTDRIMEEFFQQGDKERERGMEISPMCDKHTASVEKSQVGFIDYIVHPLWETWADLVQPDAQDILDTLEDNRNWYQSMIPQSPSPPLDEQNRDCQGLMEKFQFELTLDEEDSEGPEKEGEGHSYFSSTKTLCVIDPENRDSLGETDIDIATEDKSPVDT
Method in brief: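 ACTOne HEK293 cells carry a modified cAMP-gated CNG channel and express endogenous PDE4; plated 1000 cells/well, compounds up to 22.9 uM final. Membrane-potential dye fluorescence (ex 535/em 590) was read; parental cells received 10 uM forskolin + 100 uM RO 20-1724.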

[9] = NFAT Signaling Pathway (AID 444); settings: Jurkat NFAT-bla M1, carbachol, beta-lactamase ratio, 5 h; at 7.69 µM (top of the series) unless noted;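 note: carbachol stimulus at about its EC50 of 1 µM final; % is set by controls: 0 for no effect and ±100 for the full control effect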
Method in brief: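 Jurkat cells carrying an NFAT-driven β-lactamase reporter and co-transfected muscarinic M1 receptor were treated with compound plus carbachol (1 uM final, an EC50 level) for 5 h at 37 °C. CCF4 loading followed for 1 h at RT; 460/530 nm ratio gave %activity.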

[10] = target: Glucocorticoid receptor (Homo sapiens) (UniProt P04150); assay: GR-GFP Redistribution (AID 450;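 active = compounds whose dose series gives a full or clear partial fitted curve of increased nuclear translocation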; note: potency is the fitted concentration of half-maximal effect); settings: U2OS GR-GFP nuclear translocation, laser cytometry, 2 h

O=c1c(-c2ccc(F)cc2)nc2cnc(N3CCNCC3)nc2n1Cc1ccc(F)cc1
inactive: Potency [1] > 20 µM

N#Cc1cccc(NC(=O)N2CCCC3(CCN(C(=O)Oc4ccccc4)CC3)C2)c1
active: Potency [4] 15.8 µM
inactive: Potency [1] > 20 µM | Potency [2] > 11.4 µM | activity change, negative = inhibition [3] -22.4% | activity, negative = inhibition [5] -12.1% | Potency [6] > 46 µM | Potency [7] | outcome [8]

COc1cccc(Cn2c(=O)c(-c3ccccc3)nc3cnc(N4CCN(C)CC4)nc32)c1
inactive: Potency [1] > 20 µM

c1ccc(C[N+]23CN4CN(CN(C4)C2)C3)cc1
inactive: Potency [2] > 11.4 µM | activity change, negative = inhibition [3] 0.854% | activity change, negative = inhibition [4] -10.1% [at 2.29 µM] | activity change, negative = inhibition [9] 6.01% | activity, negative = inhibition [5] 6.74% | Potency [10] > 46 µM | Potency [6] > 9.22 µM | activity change, negative = inhibition [7] -2.9% [at 11.4 µM] | outcome [8]

COc1ccc(Oc2ncc3nc(-c4ccccc4)c(=O)n(CCC#N)c3n2)cc1
inactive: Potency [1] > 20 µM

Nc1nc(N)c(N=Nc2ccc([As](=O)(O)O)c(O)c2)c(N)n1
inactive: Potency [2] > 11.4 µM | activity change, negative = inhibition [3] 1.26% | activity change, negative = inhibition [9] -7.71% | activity, negative = inhibition [5] -1.21% | Potency [10] > 46 µM | Potency [6] > 9.22 µM | activity change, negative = inhibition [7] 1.64% [at 11.4 µM] | outcome [8]
active: Potency [4] 6.31 µM

O=C(Oc1ccccc1)N1CCC[C@@]2(CCN(Cc3nccs3)C2)C1
inactive: Potency [1] > 20 µM | Potency [2] > 11.4 µM | activity change, negative = inhibition [3] -15.6% | activity change, negative = inhibition [9] -0.597% | activity, negative = inhibition [5] -14.8% | Potency [6] > 46 µM | Potency [7] | outcome [8]

CC(C)C(=O)CP(=O)(O)O
inactive: Potency [2] > 11.4 µM | activity change, negative = inhibition [3] 10.1% | Potency [4] | activity change, negative = inhibition [9] 7.02% | activity, negative = inhibition [5] 5.14% | Potency [10] > 46 µM | Potency [6] > 9.22 µM | activity change, negative = inhibition [7] 3.33% [at 11.4 µM] | outcome [8]
